High-throughput results as filed in PubChem BioAssay.
TDP1 cell CPT: growth inhibition of DT40 Tdp1-/-;hTDP1 cells with camptothecin (screen for TDP1 inhibitors) | 420,000 tested, 12% active | Potency, µM (top dose mostly 46.2 µM), inactives show top-dose activity change, negative = growth inhibition, most hits filed as inhibitors | chicken DT40 Tdp1-/-;hTDP1 cells + 20 nM CPT, ATP luminescence, 48 h | AID 686979; also: potency is read from the fitted curve at half-maximal effect; % is scaled to controls: 0 for no effect and ±100 for the full control effect; nearly all actives have a fitted effect of over 55% in size
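Chicken DT40 Tdp1-/- cells complemented with human TDP1, 400 cells/well, exposed to compounds plus 20 nM camptothecin for at least 48 h at 37 C; viability read as ATP content by CellTiter-Glo luminescence.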
IL-1B inflam inh: blocks inflammasome-driven IL-1 beta release. THP-1 LPS/ATP IL-1B secretion, AlphaLISA, 16 h; hits give low values. activity change, % at 57.5 µM. 360,000 tested, 4.7% active; in the data active = activity change below about -50%; inconclusive = mostly about -30% to -49%; also: % is scaled to controls: 0 for no effect and ±100 for the full control effect
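THP-1 cells pretreated 1 hr with compounds (up to 57.5 uM final), then stimulated with LPS (250 ng/mL final) plus ATP (1.25 mM final); secreted IL-1B measured by AlphaLISA after 16 hr, decreased signal indicating inhibition.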
BCR signal inh: blocks chronic active B-cell receptor signaling. ABC-DLBCL IkBa-CBG/CBR reporter, luminescence ratio, 4 h. Potency, µM (highest dose often 46.1 µM), without a hit: at the highest dose activity change, negative = inhibition, actives largely listed as inhibitors. 340,000 tested, 0.05% active; active = well fitted inhibition curve with a large enough effect in the signal ratio, with a control signal flat, not every such curve was filed as active; inconclusive = small, poorly fitted or top-dose-only effect, or effect the other way, or a change in a side signal; the % refers to the signal ratio;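 also: potency is read from the fitted curve at half-maximal effect; plate controls were basal doxycycline-induced cells for no effect and cells given 10 µM MG132 for full effect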
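TMD8 ABC-DLBCL cells carrying doxycycline-inducible green luciferase fused to IkappaBalpha plus unfused red luciferase were exposed to compounds (up to 46 uM) for 4 hrs at 37C. Activity came from the overlap-corrected green/red luminescence ratio.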
TDP1 cell noCPT: qHTS for Inhibitors of human tyrosyl-DNA phosphodiesterase 1 (TDP1): qHTS in cells in absence of CPT; Potency, µM (titrated, usually from 46.2 µM), inactives show at the top dose activity change, negative = growth inhibition, actives largely listed as inhibitors; DT40 Tdp1-/- hTDP1 cells, no CPT, ATP luminescence, 48 h; 420,000 tested, 15% active; also: potency is read from the fitted curve at half-maximal effect; % is scaled to controls: 0 for no effect and ±100 for the full control effect; nearly all actives have a fitted effect of over 55% in size
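Chicken DT40 Tdp1-/- cells stably complemented with human TDP1 were seeded at 400 cells/well with DMSO in place of 20 nM camptothecin. After compound pinning, cells grew at least 48 hr at 37 °C; viability read by CellTiter-Glo luminescence.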
SW480 rerep: DNA re-replication induction in SW480 cells; Potency, µM (doses to about 46.1 µM), inactives show at the highest dose re-replication activation, most hits filed as activators; AID 624297; SW480 DNA re-replication, Hoechst DNA content imaging, 48 h; 340,000 tested, 1.8% active; also: potency is read from the fitted curve at half-maximal effect; % of control where 0% means no effect; nearly all actives have a fitted effect of over 55% in size
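SW480 cells exposed to compounds for 48 hr at 37 C, 5% CO2, then Hoechst-stained 40 min. Nuclear DNA content imaged by fluorescence scanning (405 nm excitation, 500-530 nm emission); re-replication scored as increased high-intensity nuclei.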
MCF10A rerep: induces DNA re-replication in MCF 10a normal breast cells. MCF 10A DNA re-replication, Hoechst nuclear intensity, 48 h. Potency, µM (series often up to 46.1 µM), without a hit: at the highest dose activity, positive = re-replication, hits mostly activators. 350,000 tested, 2.9% active; also: potency is read from the fitted curve at half-maximal effect; % of control where 0% means no effect; nearly all actives have a fitted effect of over 50% in size
* = called active by the depositor; [ ] = another dose, or the depositor's remark. Only some compounds are listed: those with a hit (about 19% of all), similar ones and a draw of the others. Unless noted, calls follow the shape of the dose curve; as a rule, active = well fitted curve in the direction sought with a large enough effect; inconclusive = small, poorly fitted or top-dose-only effect, or another doubt; inactive = no such curve, though single readings can be large; an effect the other way counts as inactive or inconclusive.

Cc1ccc2nc(SCC(=O)N3CCOc4ccc(CN5C[C@@H](C)O[C@@H](C)C5)cc4C3)[nH]c2c1 was read as TDP1 cell CPT -5.8%[9.04 µM] and TDP1 cell noCPT inconclusive.
O=c1c(CCc2ccccc2)nc2cncnc2n1Cc1ccccc1 was read as TDP1 cell CPT inconclusive and TDP1 cell noCPT -28.4%.
Screening Oc1ccc(C[C@@H]2CNCCN2CCC23CC4CC(CC(C4)C2)C3)cc1 returned TDP1 cell CPT 16.4µM*, IL-1B inflam inh -10.8, BCR signal inh inconclusive, TDP1 cell noCPT 13µM*, SW480 rerep 12.7% and MCF10A rerep 1.4%.
`C[C@@]12C(=O)Nc3ccc(Br)cc3C(=O)N1[C@H]1c3ccccc3OC[C@@H]1[C@@H]2c1ccccc1` gave TDP1 cell CPT inconclusive, IL-1B inflam inh -23.9, BCR signal inh inconclusive, TDP1 cell noCPT inconclusive, SW480 rerep 0.1% and MCF10A rerep inconclusive.
`O=c1c2ccccc2nc2n1CCN2Cc1ccc(Cl)cc1` gave TDP1 cell CPT 18.4µM*, IL-1B inflam inh -78.0*, BCR signal inh 3.3%, TDP1 cell noCPT inconclusive, SW480 rerep -12.6% and MCF10A rerep -5.6%.
CCN(CC)CCOC(=O)c1ccc(Nc2c3c(nc4ccccc24)CCC3)cc1 was read as TDP1 cell CPT inconclusive and TDP1 cell noCPT 18.4µM*.
Screening Cc1nn(-c2ccccc2)c(C)c1NC(=O)COc1ccc(C#N)cc1 returned TDP1 cell CPT inconclusive, IL-1B inflam inh 15.7, BCR signal inh -1.1%, TDP1 cell noCPT 11.6µM*, SW480 rerep 3.8% and MCF10A rerep inconclusive.
`CCOc1ccc(C(=O)Nc2ccccc2C(=O)OCc2cc(=O)n3nc(C4CC4)sc3n2)cc1` gave TDP1 cell CPT 0.8% and TDP1 cell noCPT -1.0%.
For CCOC(=O)C1(Cc2ccc(Cl)cc2)CCN(C(=O)CCc2cnccn2)CC1 the results were TDP1 cell CPT -12.6%, IL-1B inflam inh 19.7, BCR signal inh -3.7%, TDP1 cell noCPT -29.5%, SW480 rerep 4.7% and MCF10A rerep -3.8%.
`Cn1cc(-c2nc3cnc(N4CCOCC4)nc3n(C3CC3)c2=O)c2ccccc21` gave TDP1 cell CPT -4.2% and TDP1 cell noCPT -6.4%.
Screening O=C(NCCCn1ccnc1)C1CCN(S(=O)(=O)c2cc([N+](=O)[O-])ccc2Cl)CC1 returned TDP1 cell CPT 11.0%, IL-1B inflam inh -18.6, BCR signal inh inconclusive, TDP1 cell noCPT -5.9%, SW480 rerep 3.4% and MCF10A rerep 20.3%.
For CCN(CC)c1ccc(NC(=O)CN2CCN(c3nc(C)cc(C)n3)CC2)cc1 the results were TDP1 cell CPT inconclusive, IL-1B inflam inh inconclusive, BCR signal inh inconclusive, TDP1 cell noCPT 16.4µM*, SW480 rerep 0.8% and MCF10A rerep 6.5%.
Screening O=C(O)c1cccc(Nc2ncnc3ccc(Br)cc23)c1 returned TDP1 cell CPT -21.4%, IL-1B inflam inh 26.9, BCR signal inh -4.1%, TDP1 cell noCPT inconclusive, SW480 rerep 1.2% and MCF10A rerep -10.3%.
`CCCCOc1ccc(C(=O)N2CCN(c3ccc(N4CCOCC4)nn3)CC2)cc1` gave TDP1 cell CPT 23.1µM*, IL-1B inflam inh -8.6, BCR signal inh -0.7%, TDP1 cell noCPT inconclusive, SW480 rerep 30.6% and MCF10A rerep 11.7%.
`COc1cc2c(cc1OC)CN(C(=O)CSc1ccccc1C)CC2` gave TDP1 cell CPT inconclusive, IL-1B inflam inh -60.1*, BCR signal inh 0.3%, TDP1 cell noCPT inconclusive, SW480 rerep -0.4% and MCF10A rerep 2.1%.
C[C@H](NC(=O)OC(C)(C)C)[C@@H](O)c1ccco1 was read as TDP1 cell CPT 1.0% and TDP1 cell noCPT -11.1%.
Cc1[nH]c(=O)sc1C(=O)NCc1ccc([N+](=O)[O-])cc1 was read as TDP1 cell CPT inconclusive, IL-1B inflam inh 20.5 and TDP1 cell noCPT -25.6%.
Cc1ccc(C)c(N2CCN(S(=O)(=O)c3ccc4c(c3)C(C)(C)C(=O)N4C)CC2)c1 was read as TDP1 cell CPT inconclusive, IL-1B inflam inh 1.5, BCR signal inh inconclusive, TDP1 cell noCPT 23.1µM*, SW480 rerep -7.4% and MCF10A rerep 10.9%.
COc1ccc(CNC(=O)c2cnc3sc(N4CCCC4)nn3c2=O)cc1OC was read as TDP1 cell CPT 9.2µM* and TDP1 cell noCPT inconclusive.
`O=C(CC1N=C2c3ccccc3N=C(SCC(=O)Nc3cccc(Cl)c3)N2C1=O)NCc1cccs1` (centres undefined) gave TDP1 cell CPT inconclusive and TDP1 cell noCPT 23.1µM*.
Screening COc1ccc(S(=O)(=O)N2CCOCC2)cc1N=Nc1sc(N)nc1-c1ccccc1 returned TDP1 cell CPT -29.7%, IL-1B inflam inh inconclusive, BCR signal inh -2.1%, TDP1 cell noCPT 2.31µM*, SW480 rerep 7.2% and MCF10A rerep 12.7%.
Cc1ccc(C(O)c2ncc(-c3ccc4ccccc4c3)[nH]2)cc1 (centres undefined) was read as TDP1 cell CPT inconclusive, IL-1B inflam inh 17.5 and TDP1 cell noCPT inconclusive.
For CC(C)(C)S(=O)(=O)N1C[C@@H]2C(=CC[C@H]3C(=O)N(c4ccccc4)C(=O)[C@@H]23)[C@@H]1CCO the results were TDP1 cell CPT -25.5%, IL-1B inflam inh -2.2, TDP1 cell noCPT -24.7%, SW480 rerep -42.3% and MCF10A rerep -44.9%.
CCCCOC(=O)c1ccc(N=Nc2c(C)c(C#N)c(O)[nH]c2=O)cc1 was read as TDP1 cell CPT inconclusive, IL-1B inflam inh 47.4, BCR signal inh 2.1%, TDP1 cell noCPT 23.1µM*, SW480 rerep -7.3% and MCF10A rerep 27.4%.
`Cc1nn(-c2ccccc2)c(C)c1NC(=O)COc1ccc2ccccc2c1` gave TDP1 cell CPT 16.4µM*, IL-1B inflam inh -5.4, BCR signal inh inconclusive, TDP1 cell noCPT 18.4µM*, SW480 rerep 0.6% and MCF10A rerep inconclusive.
O=C1C=C(c2ccc(F)nc2)C[C@@H](c2ccc3c(c2)OCO3)C1 was read as TDP1 cell CPT -29.2%, IL-1B inflam inh 7.6, BCR signal inh -2.9%, TDP1 cell noCPT inconclusive, SW480 rerep -11.3% and MCF10A rerep 26.6%.
